Assay outcomes as filed in PubChem BioAssay.
Bead autofluor – flagged as autofluorescent in microsphere protease counterscreen; compound autofluorescence counterscreen, microsphere flow cytometry; active compounds read high; fluorescence intensity (test concentration not listed); 360,000 compounds, 3.1% hits; AID 624483; in the data active = fluorescence intensity above about 16000; inconclusive = no clear call, values can overlap the other calls
BoNT-A LC inh2 – BoNT/A light chain protease inhibitors, primary screen, biochemical, flow cytometry, MLPCN library; Botulinum neurotoxin type A light chain protease (Clostridium botulinum A str. ATCC 3502); multiplex microsphere protease substrate cleavage; inhibition, % at 10 µM; 360,000 compounds, 0.17% hits; AID 588499, 2011; also: plate controls were buffer without enzyme for full effect and enzyme alone for no effect
Anthrax LF inh2 – Bacillus anthracis LF protease inhibitors, primary screen, biochemical, multiplex microsphere, MLPCN library; multiplex microsphere protease cleavage assay; inhibition, % at 10 µM; 360,000 compounds, 0.12% hits; AID 588501, 2011; also: plate controls were buffer without enzyme for full effect and enzyme alone for no effect
Target sequence (P15917 whole entry, looked up): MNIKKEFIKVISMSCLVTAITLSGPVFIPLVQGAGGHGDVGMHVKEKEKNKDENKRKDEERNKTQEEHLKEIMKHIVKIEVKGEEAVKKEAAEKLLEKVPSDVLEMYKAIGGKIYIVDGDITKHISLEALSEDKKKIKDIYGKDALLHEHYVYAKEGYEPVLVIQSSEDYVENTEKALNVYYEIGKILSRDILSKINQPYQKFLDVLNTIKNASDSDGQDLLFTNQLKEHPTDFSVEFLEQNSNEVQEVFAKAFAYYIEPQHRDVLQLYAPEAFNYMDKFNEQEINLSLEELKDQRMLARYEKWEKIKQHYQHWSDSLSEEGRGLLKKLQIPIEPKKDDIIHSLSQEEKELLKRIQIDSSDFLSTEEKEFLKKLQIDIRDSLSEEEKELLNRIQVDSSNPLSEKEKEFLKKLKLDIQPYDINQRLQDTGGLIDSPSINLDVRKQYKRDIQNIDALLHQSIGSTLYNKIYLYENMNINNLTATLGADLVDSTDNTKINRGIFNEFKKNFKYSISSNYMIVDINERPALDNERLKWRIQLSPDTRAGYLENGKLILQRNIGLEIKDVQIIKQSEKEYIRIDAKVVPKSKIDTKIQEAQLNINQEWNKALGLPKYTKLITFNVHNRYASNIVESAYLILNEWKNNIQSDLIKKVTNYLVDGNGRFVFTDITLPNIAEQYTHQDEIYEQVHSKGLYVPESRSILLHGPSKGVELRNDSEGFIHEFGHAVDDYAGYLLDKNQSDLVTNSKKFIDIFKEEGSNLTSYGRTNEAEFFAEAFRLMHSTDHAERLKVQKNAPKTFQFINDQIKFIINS
BoNT-F LC inh – BoNT/F light chain protease inhibitors, primary screen, biochemical, flow cytometry, MLPCN library | 360,000 compounds, 0.22% hits | Botulinum neurotoxin type F light chain protease (Clostridium botulinum) | inhibition, % at 10 µM | Multiplex microsphere protease cleavage assay; in the data active = inhibition above about 35%, passing the limit was not always enough; inconclusive = no clear call, values can overlap the other calls; also: plate controls were buffer without enzyme for full effect and enzyme alone for no effect
GDH-TPI counter – GDH-TPI coupling enzyme inhibitors, primary screen, artefact control for M. tuberculosis FBA inhibitor project, biochemical, absorbance, full deck | AID 588335, 2011 | 360,000 compounds, 1.2% hits | inhibition, % at 4.8 µM | GDH-TPI coupled enzyme counterscreen, NADH absorbance; in the data active = inhibition above about 30%;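 also: 0% = DMSO wells and 100% = wells lacking the enzyme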
Mtb FBA inh – Mtb FBA enzyme inhibitors, primary screen, biochemical, fluorescence, strain H37Rv; Fructose-bisphosphate aldolase (Mycobacterium tuberculosis (strain ATCC 25618 / H37Rv)), …; purified M. tuberculosis FBA, fluorescence read-out; inhibition, % at 1 µM; 360,000 compounds, 2.3% hits; in the data active = inhibition above about 27%;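 also: 0% = vehicle and 100% = reference inhibitor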
Active calls of the source: *; ? = inconclusive; + = active, no number. This is a sample that favours compounds with a hit; in the whole collection about 6.7% have one here. Rule as the data show it, unless noted: active = inhibition above about 30%; inconclusive = no clear call, values can overlap the other calls; inactive = below that.

SMILES	Bead autofluor	BoNT-A LC inh2	Anthrax LF inh2	BoNT-F LC inh	GDH-TPI counter	Mtb FBA inh
COc1ccc(C(NC(=O)c2cc(OC)ccc2OC)c2ccccc2)cc1 (stereo not drawn)	3907	0	13	-16	3	2
COc1ccc2c3c(c(=O)oc2c1OCC(N)=O)CCCC3	2942	-1	-1	-5	-5	75*
O=C(CCNS(=O)(=O)c1ccc(Cl)cc1)NCc1ccccn1	17910*	-8	-5	-11	6	0
Cn1nc(C(=O)OCc2ccccc2F)c2ccccc2c1=O	4076	0	-3	-1	-4	1
OCCN(CCO)c1cc2c3ccccc3ccc2c2ccccc12	4020	-1	2	-4	2	131*
O=C(O)c1ccc2[nH]c3c(c2c1)CSCC3	20934*	4	1	7	1	4
Cc1cc(C)nc(SCC(=O)c2cc3ccccc3oc2=O)n1	4698	0	-4	4	14	-3
COc1ccccc1NC(=O)Nc1ncccc1C	22096*	2	0	1	4	3
CC1(C)CC(NC(=O)C23CCC(C)(C(=O)C2)C3(C)C)CC(C)(C)N1 (stereo not drawn)	21112*	4	2	4	2	-1
O=C(Cc1ccccc1)N1CCCC(c2nc(-c3ccc(S(=O)(=O)N4CCCC4)cc3)no2)C1 (stereo not drawn)	10698	-2	-5	4	3	-1
O=C(Oc1ccc(-c2cnc3ccccc3n2)cc1)c1ccco1	20475*	-2	1	-4	-1	1
CCN1CCc2c(OCc3ccc(C(=O)OC)o3)cccc2C1=O	4072	-1	8	-4	-2	-3
O=C(N/N=C/c1c[nH]c2ccccc12)c1cc(-c2ccc(-c3ccccc3)cc2)n[nH]1	6362	-1	-9	-8	13	3
CCn1c(O)c(C=Nc2ccc(N3CCOCC3)c(Br)c2)c(=O)n(CC)c1=S	19239*	18	20	15	-12	-6
CCOC(=O)c1c(C)c(C(=O)NCc2ccc3c(c2)OCO3)c(C)n1C	16759*	-2	-2	-8	12	1
Cc1csc(=NC(=O)c2ccccc2)n1C	3769	0	0	-3	10	0
COc1cc(/C=N/NC(=O)c2ccc(O)cc2)ccc1OCC(=O)N1CC(C)OC(C)C1 (stereo not drawn)	4554	-1	-5	-9	52*	-4
COc1ccc(S(=O)(=O)N(CCc2ccccc2)CC(=O)N2CCOCC2)cc1	5935	0	-7	-4	-13	0
Cc1cc(C(=O)COC(=O)c2nn(C)c(=O)c3ccccc23)c(C)n1C	2753	0	-6	3	8	2
CCOC(=O)C1CCN(c2c(NCc3ccc(N(C)C)cc3)c(=O)c2=O)CC1	4466	0	0	-2	0	0
CC(=O)NC1CC2CCCC(C1)N2CC(=O)N1CCCc2ccccc21 (stereo not drawn)	4092	1	-1	-1	5	2
Cc1ccc(NC(=O)COC(=O)Cn2c(C)csc2=O)cc1C	17233*	-3	-6	-9	2	0
CN=C1SC(C(=O)Nc2ccccc2Cl)CC(=O)N1c1ccc(OC(F)(F)Cl)cc1 (stereo not drawn)	4230	-1	-2	-8	0	0
CCc1c(C)c(C#N)c2nc3ccccc3n2c1NCCN(C)C	17739*	7	-7	7	1	9
CCCC/C(O)=C1\C(=O)CC(C)(C)CC1=Nc1ccccc1OC	20312*	0	-1	-1	6	-1
CCCC(=O)Nc1ccc(Sc2ccc([N+](=O)[O-])cc2)cc1	3391	-1	-8	-2	9	0
